Assay outcomes: PubChem BioAssay, National Center for Advancing Translational Sciences (NCATS)
EPAC1 antag: qHTS for Antagonist of cAMP-regulated guanine nucleotide exchange factor 3 (EPAC1): primary screen; EPAC1 GEF assay, Rap1b-BODIPY-GDP exchange fluorescence; 360,000 compounds, 0.14% hits; AID 720709, 2013; Potency, µM (highest dose often 115 µM), for inactives: at the top dose activity change, negative = inhibition, most hits filed as inhibitors; Rap guanine nucleotide exchange factor 3 (Homo sapiens), O95398;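 note: plate controls were vehicle for no effect and positive control for full effect; nearly all actives have a fitted effect of over 50% in size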
EPAC2 antag: qHTS for Antagonist of cAMP-regulated guanine nucleotide exchange factor 2 (EPAC2): primary screen | Rap guanine nucleotide exchange factor 4 (Homo sapiens), Q8WZA2 | EPAC2 GEF exchange of Rap1B-BODIPY-GDP, fluorescence | Potency, µM (top dose mostly 114 µM), without a hit: top-dose activity, negative = inhibition, actives largely listed as inhibitors | 360,000 compounds, 0.18% hits; note: % is set by controls: 0 for no effect and ±100 for the full control effect; nearly all actives have a fitted effect of over 45% in size
BRCA1 expr up: qHTS Assay to Identify Small Molecule Activators of BRCA1 Expression | MCF7-BRCA1-FFLuc reporter, luminescence, 48 h; response scale: scaled: vehicle 0%, 10 µM genistein 100% | Potency, µM (highest dose often 46.1 µM), for inactives: at the highest dose activation, usual class: activators | 380,000 compounds, 1.1% hits; note: nearly all actives have a fitted effect of over 80% in size
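Luminescence from a BRCA1-driven firefly luciferase in MCF7 cells was the read-out, taken 15 min after substrate addition following 48 h compound exposure at 37 °C. Data were normalized to a 10 microM genistein control and DMSO vehicle.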
USP1-UAF1 inh: Inhibitors of USP1/UAF1: Primary Screen | Ubiquitin carboxyl-terminal hydrolase 1 (Homo sapiens), O94782 | recombinant USP1/UAF1, Ub-Rhodamine cleavage fluorescence | Potency, µM (titrated, usually from 57.1 µM), without a hit: at the top dose activity change, negative = inhibition, usual class: inhibitors | 390,000 compounds, 0.23% hits | AID 743255, 2014; note: % is set by controls: 0 for no effect and ±100 for the full control effect; nearly all actives have a fitted effect of over 60% in size
Target sequence (O94782 whole entry, looked up): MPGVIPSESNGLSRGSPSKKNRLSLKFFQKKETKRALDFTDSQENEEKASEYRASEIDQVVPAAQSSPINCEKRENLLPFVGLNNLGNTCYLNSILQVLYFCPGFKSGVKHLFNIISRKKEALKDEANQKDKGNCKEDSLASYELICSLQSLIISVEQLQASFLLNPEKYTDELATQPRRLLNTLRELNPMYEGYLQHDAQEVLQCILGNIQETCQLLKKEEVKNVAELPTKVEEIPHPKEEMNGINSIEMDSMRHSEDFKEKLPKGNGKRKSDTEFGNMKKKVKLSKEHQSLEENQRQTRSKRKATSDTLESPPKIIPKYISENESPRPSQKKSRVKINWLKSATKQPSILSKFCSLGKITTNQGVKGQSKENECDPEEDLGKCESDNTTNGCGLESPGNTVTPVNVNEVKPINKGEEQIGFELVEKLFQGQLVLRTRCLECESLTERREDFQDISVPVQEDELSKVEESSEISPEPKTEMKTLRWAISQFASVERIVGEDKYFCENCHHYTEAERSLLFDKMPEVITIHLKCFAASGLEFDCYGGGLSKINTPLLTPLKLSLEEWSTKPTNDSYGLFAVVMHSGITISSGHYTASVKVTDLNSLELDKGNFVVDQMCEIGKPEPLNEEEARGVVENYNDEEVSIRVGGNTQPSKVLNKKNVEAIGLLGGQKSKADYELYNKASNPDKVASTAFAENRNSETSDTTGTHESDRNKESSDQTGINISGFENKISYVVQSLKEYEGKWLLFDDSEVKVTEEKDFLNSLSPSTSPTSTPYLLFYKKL
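High-throughput fluorogenic screen: 1nM USP1/UAF1 complex, Ub-Rho substrate 150nM final, 50mM HEPES pH 7.8 with 0.5mM EDTA, 0.1 mg/ml BSA, 1mM TCEP and 0.01% Tween-20.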
EPAC2 agonist: qHTS for Agonist of cAMP-regulated guanine nucleotide exchange factor 4 (EPAC2): primary screen. Rap guanine nucleotide exchange factor 4 (Homo sapiens), Q8WZA2. EPAC2 activation, biochemical qHTS; response scale: 100% = 6.5 mM cAMP response. Potency, µM (series often up to 154 µM), for the others: top-dose activation, usual class: activators. 360,000 compounds, 0.079% hits; note: nearly all actives have a fitted effect of over 50% in size
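Nucleotide exchange monitored as fluorescence drop when BODIPY-GDP leaves Rap1B. Reaction: 100 nM EPAC2, 250 nM RAP1B-BODIPY-GDP, 50 uM GDP, room temperature, kinetic read over 30 min. Activity expressed relative to 6.5 mM cAMP.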
EPAC1 agonist: qHTS for Agonist of cAMP-regulated guanine nucleotide exchange factor 3 (EPAC1): primary screen. Rap guanine nucleotide exchange factor 3 (Homo sapiens), O95398. EPAC1 agonist qHTS, biochemical assay; response scale: 100% = response to 6.5 mM cAMP. Potency, µM (titrated, usually from 154 µM), for inactives: at the highest dose activation, most hits filed as activators. 360,000 compounds, 0.073% hits. AID 720707, 2013; note: nearly all actives have a fitted effect of over 60% in size
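Compounds were pinned as a concentration titration into mixtures of EPAC1 (100 nM), BODIPY-GDP-loaded Rap1B (250 nM) and GDP (50 uM). After 5 min at room temperature, fluorescence was followed for 30 min; activity was scaled to 6.5 mM cAMP.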
* hit, by the source's call; ? = inconclusive; / = not tested or not shown; [ ] = dose if it differs, or a comment. Rows were chosen to be rich in hits. Some 1.4% of all compounds tested hit in one or more screens of this group. Calls come from the whole dose curve; as a rule, active = well fitted curve in the direction sought with a large enough effect; inconclusive = small, poorly fitted or top-dose-only effect, or another doubt; inactive = no such curve, though single readings can be large; an effect the other way counts as inactive or inconclusive. Potency is the fitted concentration of half-maximal effect.

SMILES	EPAC1 antag	EPAC2 antag	BRCA1 expr up	USP1-UAF1 inh	EPAC2 agonist	EPAC1 agonist
O=C1Nc2ccccc2-n2nnnc2C1N1CCN(CCN2CCOCC2)CC1 (stereo not given)	2.0%	-1.6%	/	/	3.9%	7.3%
CC(C)c1ccc(/C=C2\SC(=O)N(CC(=O)NC3C=CS(=O)(=O)C3)C2=O)cc1 (stereo not given)	-19.2%	-9.5%	0.0%	-14.4%	4.0%	-1.1%
Cc1cc(NS(=O)(=O)c2ccc(Nc3nc(-c4sc(N)nc4C)cs3)cc2)no1	?	31.6µM*	-9.6%	-23.6%	-4.4%	4.9%
CC(C)CC1C(=O)N(Cc2cn(CCC3OCCO3)nn2)CCS(=O)(=O)N1Cc1ccc(-c2ccc(F)cc2)cc1 (stereo not given)	-7.9%	12.6µM*	-64.4%	-16.6%	0.7%	-14.6%
Cc1cc2c(C)nc(N/N=C/c3ccc(F)cc3)nc2o1	39.8µM*	17.5%	-9.0%	-18.3%	10.9%	-19.7%
CCN=c1scc(C)n1/N=C/c1ccc(O)c(O)c1O	44.7µM*	-1.8%	-8.0%	-20.3%	-5.5%	-13.7%
O=C(NC1CCCCC1)c1cccs1	-8.4%	-0.4%	16.5%	0.7%	5.0%	-5.8%
O=C(NC1CCCC1)c1cccc2c1C(=O)c1ccc(N3CCCCC3)cc1S2(=O)=O	-8.0%	37.4%	-4.7%	?	56.2µM*	?
O=C(NC1CCCCC1)c1ccccc1-c1ccccc1	-0.5%	0.8%	20.2%	0.0%	2.2%	4.7%
CCCCCCCOc1ccc(CC(=O)NO)cc1	/	/	-33.9%	/	/	/
CCN(CC)c1ccc(/C=C(\C#N)C(=O)c2ccc(Br)cc2)cc1	141.1%	122.7%	-12.2%	25.1µM*	100µM*	112µM*
O=C1C(=C(I)I)c2ccccc2-c2ccccc21	25.1µM*	?	-88.3%	28.2µM*	?	10.9%
Cc1cc(C)c2nc3sc(=Cc4ccc(-c5ccccc5C(=O)O)o4)c(=O)n3c2c1	?	-8.5%	16.4%	/	2.6%	4.7%
CCOc1ccc(OCc2ccc(C(=O)Nc3ccc(Cl)cn3)o2)cc1	-3.7%	-6.4%	?	-2.5%	15.8%	13.5%
COc1ccc(N2C(=O)c3ccccc3NC2c2ccc(OC)c(COc3ccccn3)c2)cc1 (stereo not given)	25.6%	-14.3%	6.31µM*	-3.6%	2.6%	6.4%
Cc1ccc(N=C2NC(=O)/C(=C/c3cccn3C)S2)cc1C	-0.8%	2.6%	1.7%	-2.7%	12.8%	-17.9%
NC(=O)c1sc2nc3c(c(-c4ccco4)c2c1N)CCCC3	7.0%	-13.5%	9.6%	-15.0%	1.2%	10.7%
O=C(Cc1ccc(Cl)cc1)Nc1cc(Cl)ccn1	-4.0%	2.8%	7.08µM*	-19.1%	10.0%	8.7%
CCCN1C(=O)c2ccc(C(=O)Nc3cc(C)ccc3O)cc2C1=O	8.2%	-0.2%	12.9%	-14.3%	-0.1%	-2.0%
O=C(O)c1ccc2oc(SCC(=O)N3CCCCC3)nc2c1	-5.2%	-5.0%	7.08µM*	-10.8%	-3.5%	8.7%
Cc1nc2cc(C(F)(F)F)ccc2n1CCNc1nc(-c2ccc([N+](=O)[O-])c(Cl)c2)cs1	-5.4%	-11.6%	-6.2%	?	-2.6%	-12.9%
Cc1ccc(C(=O)NCC2CCCN2S(=O)(=O)c2ccc(C)cc2)cc1 (stereo not given)	-3.9%	-14.3%	47.5%	-0.4%	4.0%	5.8%
CN(C)c1ccc(/C=C(\C#N)C(=O)c2ccccc2)cc1	2.3%	28.2%	-2.8%	14.1µM*	?	20.3%
O=C(CCSc1ccccc1)Nc1ccc(OCc2ccccc2)cc1	-11.3%	?	11.2µM*	-4.6%	-19.8%	-8.1%
CCOC(=O)c1sc(NC(=O)Nc2ccccc2F)nc1C	4.3%	-12.1%	-32.8%	-13.3%	-20.9%	-3.6%
SMILES	EPAC1 antag	EPAC2 antag	BRCA1 expr up	USP1-UAF1 inh	EPAC2 agonist	EPAC1 agonist
CC(C)(O)C#Cc1ccc(C(=O)NC2CCCCC2)s1	-1.1%	-1.0%	11.2µM*	-11.5%	0.0%	-7.9%
COc1ccc2c(c1)CC/C(=C\Nc1ccc3c(c1)OCO3)C2=O	10.3%	5.6%	3.16µM*	?	?	?
COc1ccc(NC(=O)c2c(C)oc3ccc(O)c(CN4CCN(Cc5ccccc5)CC4)c23)cc1Cl	/	/	/	-23.5%	/	/
O=C(c1ccco1)N(CCC(c1ccccc1)c1ccco1)Cc1ccccc1 (stereo not given)	89.1µM*	?	3.0%	-18.5%	4.3%	2.4%
CC(=O)Nc1ccc(C=NNc2ccc([N+](=O)[O-])cc2S(=O)(=O)Nc2ccccc2C(=O)O)cc1	?	?	-10.3%	-17.8%	0.1%	-2.0%
Cc1ccc(NC(=O)C2C3CC4OC(=O)C2C4C3)cc1Cl (stereo not given)	5.1%	13.7%	-0.8%	-13.0%	2.5%	-17.2%
CN(C)C(=O)c1ccc(COc2ccccc2Br)o1	15.4%	6.7%	10µM*	-21.7%	-1.7%	-2.2%
NC(=O)C1CCN(C(=O)CSc2nc3ccccc3o2)CC1	-1.7%	8.7%	-6.7%	-15.4%	2.3%	-5.3%
COc1ccc(C(=O)NNC(=O)C(=O)/C=C(\O)c2ccc(C)cc2)cc1	-24.5%	2.9%	-29.1%	-24.2%	3.0%	-0.8%
COc1cccc(CNC(=O)Cc2ccc(NC(=O)N3CCSc4ncccc43)cc2)c1OC	/	/	/	-19.8%	/	/
O=C(N/N=C/c1cccnc1)c1cc(-c2ccccc2OCc2ccccc2)n[nH]1	50.1µM*	-2.5%	-61.9%	-1.0%	16.2%	12.0%
Cc1ccc(NC(=O)c2ccc(OC(=O)COc3cccc(Cl)c3)cc2)cc1	2.1%	3.9%	3.55µM*	-8.5%	4.0%	2.7%
CCOc1ccc(C=NNc2ccc(S(=O)(=O)Nc3ccccc3C(=O)O)cc2[N+](=O)[O-])cc1OC	-12.7%	-13.4%	8.3%	-26.5%	-4.8%	5.5%
CN1CC=C2C(C#N)=C(N)C(C#N)(C#N)C(c3ccsc3)C2C1 (stereo not given)	?	-25.3%	-0.3%	-15.6%	?	63.1µM*
Cn1c(N)c(C(=O)COC(=O)CNC(=O)c2ccccc2F)c(=O)n(C)c1=O	-16.5%	-21.2%	21.9%	0.5%	5.0%	6.1%
O=C1CCc2cc(S(=O)(=O)NC(C(=O)Nc3ccc(F)cc3)c3ccccc3)ccc2N1 (stereo not given)	/	/	/	-21.8%	/	/
